Values joined by “and” are separate entries in the source; they are usually repeats but may differ in a detail not shown here. Equal values may be shown once. The panel holds about 83,000 compounds, 20% with a hit somewhere; the sample as a whole holds those more often.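 Cells were grown in 96-well plates and exposed to the test compound at a single concentration for 48 hours; results are reported as percent growth, with values below 10 considered active.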 A number with no mark means an inactive call. Active and inactive are the calls of the source.
What follows are molecules tested on OVCAR-5 ovarian (assay: NCI-60 one-dose screen, 48 h (100 = growth as untreated, 0 = no growth, -100 = all killed)). Conditions: 10 µM unless noted.
Procedure: Growth inhibition of the OVCAR-5 human tumor cell line is measured as a screen for anti-cancer activity. Cells are grown in 96 well plates and exposed to the test compound for 48 hours. Compounds are tested at a single concentration, which is 10^-5 M for most compounds. The reported endpoint is percent growth (GI% or GIPRCNT), where numbers from 0 - 100% represent growth inhibition, and numbers from -100% - 0 represent cell death. For example, a value of 40 represents 60% growth inhibition. A value of 0 means no net growth occurred over the course of the experiment. A value of -40 indicates 40% of cells at the beginning of the experiment died by the end of the experiment. A value of -100 means all cells are dead at the end of the experiment.
NCI-60 Human Tumor Cell Lines Screen was performed using the standard one-dose NCI protocol, which is described in more detail at https://dtp.cancer.gov/discovery_development/nci-60/default.htm.
Compounds with GIPRCNT values below 10 were considered active. Activity score was based on GIPRCNT using the following formula: […]
Score is 0 for GIPRCNT values of 100 or above, 50 for GIPRCNT values of 0, and 100 for GIPRCNT values of -100.

SMILES	growth
C#CCOc1ccccc1/C=N/Nc1nc(-c2ccc(Cl)cc2)cs1	92.3%
O=C(/C=C/c1cccc(F)c1)c1cccc(OCCCOc2cccc(C(=O)/C=C/c3cccc(F)c3)c2)c1	77.8%
O=C(CCl)Nc1ccc(NC(=O)c2cc(Cl)ccc2O)c(Cl)c1	121%
Cn1c(SCC(=O)c2ccc(F)cc2)nc2ccccc2c1=O	105%
CN1CCN(c2ccc(Nc3nc(NCCCNS(=O)(=O)c4cccc5ccccc45)c4sccc4n3)cc2)CC1	10.8%
Cc1ccc(/C(N)=N/C(N)=N/c2nc3ccccc3s2)cc1	111%
C#CCOc1cccc(-c2nc(N)nc(Nc3ccccc3SSc3ccccc3Nc3nc(N)nc(-c4cccc(OCC#C)c4)n3)n2)c1	45%
COc1cc2oc(-c3cccc(NC(=O)[C@@H](N)C(C)C)c3)cc(=O)c2c(OC)c1OC	103%
O=C(CCCCCCN1CC(=O)N2[C@@H](C3CC3)c3[nH]c4ccccc4c3C[C@H]2C1=O)NO	71.8%
COc1cc(C(=O)c2cc(C(C)=O)c3cccc(C)n23)cc(OC)c1OC	65.8%
C#C[C@]1(O)CC[C@H]2[C@@H]3CC=C4c5sc(N(C)c6ccccc6)nc5CC[C@]4(C)[C@H]3CC[C@@]21C	92.5%
O=C(/C=C/c1cccc(Br)c1)c1cccc(OCCCCOc2cccc(C(=O)/C=C/c3cccc(Br)c3)c2)c1	104%
NS(=O)(=O)c1ccc(Nc2nc(N/N=C/c3ccc4c(c3)OCO4)nc(Nc3ccccc3)n2)cc1	90.8%
CCOC(=O)c1cccnc1Nc1ccc(NC(=O)Nc2ccc(Cl)c(C(F)(F)F)c2)cc1	85.7%
O=C(Nc1ccc(N2CCOCC2)cc1)Nc1ccc2c(ccn2C(=O)c2cccc(F)c2)c1	99.3%
Cn1ncc2c(C(=O)c3ccc(F)cc3)nc(C(C)(C)C)nc21	98.2%
COc1ccccc1N1CCN(C2=C(Cl)C(=O)c3ncccc3C2=O)CC1	114%
COc1cc(-c2nc(-c3ccccc3)[nH]c2-c2ccnc(NCCCNS(=O)(=O)c3cccc(F)c3)n2)ccc1F	118%
C#CCOc1cccc(/C(N)=N/C(N)=N/c2nc3ccccc3s2)c1	111%
COC(=O)c1ccc(NC2=C(Cl)C(=O)C(C)=C(C)C2=O)cc1	90.9%

SMILES	growth
CSc1ccc(/C(=N/N=C(N)N)c2ccc(Cl)cc2)cc1	11.4%
CCCCCCCCCC(=O)NC(C)(C)C(=O)N1CCC[C@H]1C(=O)N[C@@H](CC(C)C)C(=O)N[C@@](C)(CC)C(=O)N[C@@H](CCC(N)=O)C(=O)N[C@H](CCC(N)=O)C(=O)NC(C)(C)C(=O)NC(C)(C)C(=O)N[C@@H](CCC(N)=O)C(=O)N[C@H](CC(C)C)C(=O)N[C@H](CO)CC(C)C	-97.7% (active) and -82.4% (active)
Cc1ccc2c(n1)C(=O)C(Cl)=C(Nc1cccc(C(=O)OC(C)(C)C)c1)C2=O	130%
Nc1nc(=O)n([C@H]2C[C@H](O)[C@@H](CO)O2)cc1C=O	94.2%
COc1ccccc1/C=C1\Oc2ccc(O)c(O)c2C1=O	105%
CCCCCCN1C=C/C(=C\C(=O)n2ccc3ccccc32)c2ccccc21	90.9%
CCOC(=O)C1=C(C)NC(C)=C(C(=O)OCc2ccccc2)C1c1cccc(C#N)c1 (stereo not given)	61.3%
NC(=O)n1c(=O)n(-c2cccc(C(F)(F)F)c2)c(=O)c2cc(-c3ccc(F)cc3F)ccc21	43.7%
CCCCCN1C(=O)/C(=c2\sc3n(c2=O)C2C(NN=3)N(CC)C(=O)N2CC)c2cccc(C)c21 (stereo not given)	72.4%
N#Cc1c(-c2cccs2)cc(-c2cnccn2)nc1SCC(=O)N/N=C/c1ccc(Cl)cc1	112%
O=C(Nc1cccc(C(F)(F)F)c1)N1CCN(c2cc(-c3cn(-c4ccccc4)nc3-c3cccc(O)c3)ccn2)CC1	82.3%
CN1CCN(Cc2ccc(NC(=O)c3cncc(C#Cc4cnc5ccc(N)nn45)c3)cc2C(F)(F)F)CC1	32%
COc1cc(OC)cc(-c2cc(-c3c[nH]c4ccccc34)nc(-c3c[nH]c4ccccc34)c2C#N)c1	109%
CC1=C(C)C(=O)C(Nc2cccc(C(=O)OC(C)(C)C)c2)=CC1=O	98.3%
O=C(CCCCCCNC(=O)C(O)(O)C(F)(F)F)Nc1ccc(Br)cc1	5.89% (active)
CCCCCCNC(=O)Oc1ccc(/C(=C(/C)c2ccc(Cl)cc2)c2ccc(OCCN3CCCCCC3)cc2)cc1	83%
CCc1cc2c(cc1Cl)nc1c(=O)[nH]c(=O)nc-1n2CCOCC(C)C	120%
Cc1ccc(C(=O)CSc2nc3ccccc3c(=O)n2C)cc1	105%
C#Cc1nc(C(=O)NCCCCCCC(=O)NO)cs1	10.2%
O=C1C(SCc2ccccc2)=C(Cl)CN1c1ccccc1	97.5%

From PubChem BioAssay (NCI)
